# In PubChem BioAssay (NCI):
# About 83,000 compounds went through this panel and 20% of them were active in at least one assay; those are over-represented in the sample as a whole.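 Single-concentration screen, 48 h exposure, 96-well plates. Endpoint: percent growth. Below 10 = active.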 Unmarked numbers belong to inactive results. Activity calls are given as the source filed them.
# Test system: CCRF-CEM leukemia
# Assay: NCI-60 one-dose screen, 48 h (100 = growth as untreated, 0 = no growth, -100 = all killed)
# Settings: 10 µM unless noted
# Method: Growth inhibition of the CCRF-CEM human tumor cell line is measured as a screen for anti-cancer activity. Cells are grown in 96 well plates and exposed to the test compound for 48 hours. Compounds are tested at a single concentration, which is 10^-5 M for most compounds. The reported endpoint is percent growth (GI% or GIPRCNT), where numbers from 0 - 100% represent growth inhibition, and numbers from -100% - 0 represent cell death. For example, a value of 40 represents 60% growth inhibition. A value of 0 means no net growth occurred over the course of the experiment. A value of -40 indicates 40% of cells at the beginning of the experiment died by the end of the experiment. A value of -100 means all cells are dead at the end of the experiment.
# NCI-60 Human Tumor Cell Lines Screen was performed using the standard one-dose NCI protocol, which is described in more detail at https://dtp.cancer.gov/discovery_development/nci-60/default.htm.
# Compounds with GIPRCNT values below 10 were considered active. Activity score was based on GIPRCNT using the following formula: […]
# Score is 0 for GIPRCNT values of 100 or above, 50 for GIPRCNT values of 0, and 100 for GIPRCNT values of -100.
row,SMILES,growth
1,CC(CCc1ccc(Cl)c(Cl)c1)NCc1ccc(C(C)(C)C)cc1 (stereo not given),77.2%
2,CCN1C(=O)N(CC)C2Nn3c(s/c(=C\c4cccc([N+](=O)[O-])c4)c3=O)=NC21 (stereo not given),46%
3,CCc1ccccc1-n1c(N)c(C#N)c(-c2ccc(N(C)C)cc2)c(C#N)c1=O,-30.8% (active)
4,CCCCC1CCCCN1C(=O)OCC (stereo not given),108%
5,CN(C)CCCn1c(=O)c2ccccc2c2ccccc21,49.9%
6,O=C(NCCCNc1cc(-c2cn(-c3ccccc3)nc2-c2cccc(O)c2)ccn1)c1cccc(O)c1,40.5%
7,CC1(C)CC(=O)CC2(C1)N=C(N)Nc1nc3ccccc3n12 (stereo not given),93%
8,COc1ccc(/C=N/C2=C(C#N)C(c3ccc(OC)cc3)c3ccc4ccccc4c3O2)cc1 (stereo not given),77.4%
9,NC(=S)N/N=C/Cc1ccccc1,69.9%
10,O=[N+]([O-])c1ccc(C2CC(c3ccccc3)=Nc3ccccc3S2)cc1 (stereo not given),73.2%
11,C[C@]12CC[C@@H]3c4cc(OC(F)F)c(O)cc4CC[C@H]3[C@@H]1CC[C@@H]2OS(N)(=O)=O,16.6%
12,COc1cc(C2CC(c3cc(OC)c(OCCCOc4ccc(-n5c(/C=C/c6ccccc6)nc6ccccc6c5=O)cc4)c(OC)c3)=NO2)cc(OC)c1OC (stereo not given),76.6%
13,NC(=S)Nc1cccc(O)c1,103%
14,O=C(O)C1CCC(=O)N1C(=O)OCc1ccccc1 (stereo not given),102%
15,NC(N)=NN=C(c1ccccc1)c1ccccc1,27.7%
16,O=c1[nH]c2ccccc2n1C1CCN(CCOc2ccccc2)CC1,74.3%
17,CC1OC(O[C@H]2/C=C/C=C/C=C/C=C/C=C/C=C/C=C/[C@H](C)[C@@H](O)[C@@H](C)[C@H](C)OC(=O)CC(O)CC(O)CCC(O)C(O)CC(O)C[C@]3(O)C[C@H](O)C(C(=O)O)C(C2)O3)C(O)[C@H](N)C1O (stereo not given in full),36.8%
18,COC(=O)[C@]12CC[C@@H](C)[C@H](C)[C@@H]1C1=CC[C@@H]3[C@@]4(C)C(C=O)=C[C@@](C)(COC(=O)c5ccco5)C4=CC[C@@]3(C)[C@]1(C)CC2,4.27% (active)
19,Cc1ccc(S(=O)(=O)n2cc(CNc3ccc(N4CCOCC4=O)cc3)c3ccccc32)cc1,53.5%
20,O=C(CCCCCCN1CC(=O)N2[C@@H](c3ccccc3Cl)c3[nH]c4ccccc4c3C[C@H]2C1=O)NO,17.8%

row,SMILES,growth
1,N[C@@H](CCCCNCC(=O)O)C(=O)O,109%
2,Cc1cc(NCc2cc(Nc3ccnc4cc(Cl)ccc34)ccc2F)nc(N2CCN(C)CC2)n1,-13.5% (active)
3,Nc1n[nH]c(-c2cc(Cl)ccc2O)c1-c1ccccc1,85.2%
4,O=c1[nH]ccc2nc(N3CCC(O)CC3)nc(Nc3ccc(N4CCOCC4)cc3)c12,70.6%
5,COc1cc(Cn2ncc3ccc(NC(=O)c4cc5ccccc5oc4=N)cc32)cc(OC)c1OC,52.2%
6,CCCCCCCOc1c(OC)cc(C2CC(=O)Nc3c2c(C)nn3-c2nc3ccccc3[nH]2)cc1OC (stereo not given),24.5%
7,COc1cccc(-c2nn(-c3ccccc3)cc2-c2ccnc(NCCCNC(=O)c3cccc(C(F)(F)F)c3)c2)c1,21.5%
8,COc1ccc(-c2cc(-c3cc(OC)ccc3OC)nc(SCC(=O)c3ccccc3)c2C#N)cc1,111%
9,COc1cc(N2C(=O)c3nccnc3C2=O)cc(OC)c1OC,100%
10,CC(=O)c1nc(Nc2ccc(C)cc2)sc1C,95.6%
11,O=C(CCCCCCSc1nc(-c2ccccc2)cc(-c2ccc(Cl)cc2)n1)NO,0.872% (active)
12,CN1CCN(CCCOc2ccc3nc(Nc4ccc(F)c(F)c4)ccc3c2)CC1,17.2%
13,CC(=O)O[C@]1(C(C)=O)CCC2C3C[C@H](C)C4=CC(=O)CC[C@]4(C)C3CC[C@@]21C (stereo not given in full),81.8%
14,Cc1ccc(/C=C/c2c(C(=O)/C=C/c3ccc(C(F)(F)F)cc3)c(C)nc3ccccc23)cc1,9.01% (active)
15,O=C1c2cccc(NCCN=Cc3cc([N+](=O)[O-])ccc3O)c2C(=O)c2c(NCCN=Cc3cc([N+](=O)[O-])ccc3O)cccc21,32.5%
16,COC(=O)[C@]12CC[C@@H](C)[C@H](C)[C@@H]1C1=CC[C@@H]3[C@@]4(C)C(C=O)=C[C@@](C)(COC(C)=O)[C@@H]4[C@H](O)C[C@@]3(C)[C@]1(C)CC2,1.74% (active)
17,CC(C)(C)CC(C)(C)Nc1c(-c2ccncc2)nc2cnccn12,91.6%
18,COc1cc(C(=O)/C=C/c2c(C(F)(F)F)nc3sccn23)cc(OC)c1OC,-9.49% (active)
19,COc1cc(-c2nn(-c3ccccc3)cc2-c2ccnc(NCCNS(=O)(=O)c3ccc(Cl)cc3)n2)ccc1Cl,35.8%
20,COc1cc(/C=N/n2c(CN3CCOCC3)nc3ccccc3c2=O)cc(OC)c1OC,104%
